Compound activity: PubChem, Sanford-Burnham Center for Chemical Genomics
NALP1 yeast inh – NALP1 inflammasome inhibitors in reconstituted yeast, colorimetric, S. cerevisiae, triplicate retest | S. cerevisiae NALP1/ASC/caspase-1 growth, X-gal OD620, 72 h | inhibition, % at 10 µM | hit rate 0.61% among 280,000 | AID 2071, 2009; in the data active = inhibition mostly above about 24%, no sharp cut-off; inactive = mostly below about 32%
tim23-1 inh – growth inhibitors of tim23-1 mutant yeast, primary screen, luminescence, uHTS; inhibition, % at 20 µM; S. cerevisiae tim23-1 growth, BacTiter-Glo luminescence, 24 h; hit rate 1.3% among 330,000;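 active = growth inhibition of the mutant yeast at or above 50%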;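 note: temperature-sensitive mutant grown at 25 °C; plate controls were DMSO-treated mutant yeast for no effect and medium wells lacking yeast for full effect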
TIM10 inh – growth inhibitors of isogenic TIM10 control yeast, primary screen, counter-screen for tim10-1 yeast inhibitor project, luminescence, uHTS | S. cerevisiae TIM10 strain growth, BacTiter-Glo luminescence, 24 h | inhibition, % at 10 µM | hit rate 1.4% among 330,000;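 active = inhibition of 40% or more at the single tested concentration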;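 note: wild-type TIM10 isogenic control strain grown at permissive 25 °C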
tim10-1 inh – growth inhibitors of tim10-1 mutant yeast, primary screen, luminescence, uHTS. S. cerevisiae tim10-1 ts strain growth, BacTiter-Glo, 24 h. inhibition, % at 20 µM. hit rate 2.2% among 330,000;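 active = inhibition of at least 40%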;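 note: mutant grown at 25 °C; 0% = DMSO wells with yeast and 100% = wells holding no yeast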
NLRP3 yeast inh – NALP3 inflammasome inhibitors in reconstituted yeast, primary screen, luminescence, uHTS; inhibition, % at 10 µM; hit rate 0.39% among 330,000; Yeast reconstituted NLRP3/ASC/caspase-1, beta-gal luminescence, 24 h;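 active = inhibition of 50% or more; inactive = inhibition below 50%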;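 note: plate controls were induced DMSO wells for no effect and uninduced yeast grown without galactose for full effect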
* = called active by the depositor; . = no result given. Only some compounds are listed: those with a hit (about 4.1% of all), similar ones and a draw of the others.

SMILES	NALP1 yeast inh	tim23-1 inh	TIM10 inh	tim10-1 inh	NLRP3 yeast inh
Cc1cc(C)c(NC(=O)C2CCCCN2C)c(C)c1 (stereo not given)	40*	8	-6	-7	5
Cc1cc2ncn(/N=C/c3ccc([N+](=O)[O-])s3)c2cc1C	59*	.	.	.	.
Clc1ccccc1-c1nn2c(COc3ccccc3)nnc2s1	40*	36	25	34	21
S=C(NCCSCc1ccccc1Cl)Nc1ccccc1	.	34	38	29	18
O=C(CSc1nn(-c2ccc(Cl)cc2)c(=S)s1)NCC1CCCO1 (stereo not given)	-12	9	-8	0	13
S=C1NC2=C(CCC/C2=C\c2ccc(Cl)cc2)C(c2ccc(Cl)cc2)N1 (stereo not given)	40*	13	22	35	12
COc1cc(CNCc2ccc(OC)cc2OC)cc(OC)c1	17	16	0	22	14
COC(=O)C(Cc1c[nH]c2ccccc12)NC(=O)C1CC1 (stereo not given)	23	3	-10	9	-5
COc1cc(CC(=O)OCC(=O)c2ccc[nH]2)cc(OC)c1OC	.	-8	1	-9	-2
Clc1ccc(C2CSc3c4ncnc-4ncn32)cc1 (stereo not given)	40*	1	7	12	10
COc1ccc(NC(=O)Cn2cnc3c(cnn3C(C)(C)C)c2=O)cc1OC	31*	1	-18	1	-7
CCOc1ccc(C(=O)n2cnnc2N)cc1	.	11	10	5	-23
O=c1[nH]c(CN2CCOCC2)nc2ccccc12	24*	-5	3	3	0
Cc1[nH]n(-c2ccccc2)c(=S)c1C=Nc1ccc([N+](=O)[O-])cc1	17	.	.	.	.
Cc1sc2ncnc(N3CCOCC3)c2c1C	2	8	11	17	15
CC(C)Cn1cnc2sc3c(c2c1=N)CCCC3	40*	-9	-9	-13	16
CC1=CCC[C@@H]2[C@@](C)(CC/C(C)=C/C(=O)O)[C@H](C)CC[C@@]12C	44*	27	7	11	46
COc1ccccc1N1CCN(C(=O)COc2cc(C)cc(C)c2)CC1	17	33	3	33	14
CCOC(=O)CNC(=O)CNC(=O)Cn1ccc2ccccc2c1=O	40*	12	7	10	7
Cc1cc(NC2CCCCC2)nc(NCc2ccccc2)n1	62*	-22	10	10	29
Fc1ccc(OCCCCCN2CCCC2)cc1	-6	-6	3	4	21
O=C(NCCN1CCN(c2ccccc2)CC1)c1ccc(NC(=O)C2CCCO2)cc1 (stereo not given)	42*	2	-14	7	2
COc1ccc(Sc2nc(-c3ccccn3)ncc2OC)cc1	2	43	30	27	28
CCC(=O)NC(c1ccccc1)c1nc2ccccc2[nH]1 (stereo not given)	25*	0	9	6	-2
O=C(COC(=O)/C=C/c1cccc(C(F)(F)F)c1)NCCN1C(=O)CSC1=O	.	15	0	10	9
SMILES	NALP1 yeast inh	tim23-1 inh	TIM10 inh	tim10-1 inh	NLRP3 yeast inh
CCN1CCN(CC(=O)N2N=C(c3ccc(OC)cc3)CC2c2ccc(OC)cc2)C(=O)C1=O (stereo not given)	20*	10	-8	8	-4
C/C(CC(=O)Nc1ccc(Cl)c(Cl)c1)=N\NC(=O)C(=O)N1CCCCC1	-3	0	12	10	13
CCOC(=O)c1sc2nc(C)cc(C)c2c1N	18	6	13	22	7
CCOc1ccc(S(=O)(=O)Nc2cccc(N(C)S(C)(=O)=O)c2)cc1	42*	-8	-1	-10	10
Cc1ccc(-c2[nH]ncc2C(=O)c2cccc(F)c2)c(O)c1	11	30	5	33	6
O=C(c1cc2ccccc2o1)N1CCN(C/C=C/c2ccccc2)CC1	44*	18	3	7	40
Cc1ccc(OCCN2CCN(CC(O)Cn3c4ccccc4c4ccccc43)CC2)cc1 (stereo not given)	76*	20	38	37	33
CN(CCNC(=O)CN1CCN(Cc2ccccc2Cl)C1=O)Cc1ccccc1	45*	7	-4	5	7
CC(C)(C)C(=O)N1CCN(c2ccnc3cc(Cl)ccc23)CC1	-69	12	3	-3	20
Cc1ccc(-n2c(C)csc2=N)cc1	6	12	1	20	5
O=C(c1ccc([N+](=O)[O-])s1)N1CCN(c2cccc(Cl)c2)CC1	36	-34	26	-62	23
COC(=O)Cc1c(C(=O)OC)nnn1-c1cccc(C(F)(F)F)c1	10	10	4	2	18
CCn1c(CNc2ccc(Cl)cc2)nnc1SCc1ccc(Cl)cc1	5	44	17	9	6
CCO[C@@H]1OC(C(=O)Nc2ccccc2)=C[C@H](C2CC2)[C@H]1CCCO	13	21	10	4	13
COCCN1Cc2cccc(C(=O)Nc3cc(OC)ccc3OC)c2C1=O	28*	11	-3	30	15
O=S(=O)(N/N=C/c1cn(Cc2ccccc2)c2ccccc12)c1ccccc1	19	7	20	26	2
COc1ccc(S(=O)(=O)N2CCCC(C(=O)NCc3ccncc3)C2)cc1Cl (stereo not given)	26*	21	15	13	-1
N=c1c2c(ncn1Cc1ccco1)Oc1ccc3ccccc3c1C2c1ccccc1 (stereo not given)	57*	15	40	21	26
O=C(Oc1cccc2cccnc12)c1ccc(N2C(=O)C3C4CCC(C4)C3C2=O)cc1 (stereo not given)	59*	2	2	11	-5
Cc1ccc(C)c(S(=O)(=O)N2CCN(c3ncccn3)CC2)c1	34*	28	-7	3	43
O=C(c1ccc(CS(=O)Cc2ccc(Cl)cc2)o1)N1CCN(c2ccccc2F)CC1 (stereo not given)	1	23	14	10	10
Cc1cc(OCC(=O)c2cccc(C(F)(F)F)c2)n2cnnc2n1	-6	6	11	6	17
CN(C)c1ccc(N=C/C=C2/N(C)c3ccccc3C2(C)C)cc1	54*	.	.	.	.
CC(=O)Nc1ccc(S(=O)(=O)N2CCSC2c2ccco2)cc1 (stereo not given)	14	7	13	12	-6
COc1ccc(Cn2c(=O)c3cccnc3n(Cc3ccc([N+](=O)[O-])cc3)c2=O)cc1	32*	-16	-17	5	-20
Cc1cccc(Cc2cnc(NC(=O)C3=NCCN3)s2)c1	14	-6	-4	21	-5
CCOc1ccccc1NC(=O)CN1C(=O)C(C)SC(C)C1=O (stereo not given)	-12	22	7	17	3
